Consider 17 compounds from PubChem BioAssay (EPA / NIEHS).

Molecules are shown by their SMILES. Inconclusive results are not listed. Activity calls are given as the source filed them. Rule for the calls: active = hit-call score of the fitted dose curve at least 0.9, where 1 is the maximum; inconclusive = response in the unintended direction; inactive = score below 0.9.

Chain of human Rho Associated Coiled-coil Containing Protein Kinase 1 (ROCK1), ROCK1 (gene 6093) (Q13464 whole entry, looked up): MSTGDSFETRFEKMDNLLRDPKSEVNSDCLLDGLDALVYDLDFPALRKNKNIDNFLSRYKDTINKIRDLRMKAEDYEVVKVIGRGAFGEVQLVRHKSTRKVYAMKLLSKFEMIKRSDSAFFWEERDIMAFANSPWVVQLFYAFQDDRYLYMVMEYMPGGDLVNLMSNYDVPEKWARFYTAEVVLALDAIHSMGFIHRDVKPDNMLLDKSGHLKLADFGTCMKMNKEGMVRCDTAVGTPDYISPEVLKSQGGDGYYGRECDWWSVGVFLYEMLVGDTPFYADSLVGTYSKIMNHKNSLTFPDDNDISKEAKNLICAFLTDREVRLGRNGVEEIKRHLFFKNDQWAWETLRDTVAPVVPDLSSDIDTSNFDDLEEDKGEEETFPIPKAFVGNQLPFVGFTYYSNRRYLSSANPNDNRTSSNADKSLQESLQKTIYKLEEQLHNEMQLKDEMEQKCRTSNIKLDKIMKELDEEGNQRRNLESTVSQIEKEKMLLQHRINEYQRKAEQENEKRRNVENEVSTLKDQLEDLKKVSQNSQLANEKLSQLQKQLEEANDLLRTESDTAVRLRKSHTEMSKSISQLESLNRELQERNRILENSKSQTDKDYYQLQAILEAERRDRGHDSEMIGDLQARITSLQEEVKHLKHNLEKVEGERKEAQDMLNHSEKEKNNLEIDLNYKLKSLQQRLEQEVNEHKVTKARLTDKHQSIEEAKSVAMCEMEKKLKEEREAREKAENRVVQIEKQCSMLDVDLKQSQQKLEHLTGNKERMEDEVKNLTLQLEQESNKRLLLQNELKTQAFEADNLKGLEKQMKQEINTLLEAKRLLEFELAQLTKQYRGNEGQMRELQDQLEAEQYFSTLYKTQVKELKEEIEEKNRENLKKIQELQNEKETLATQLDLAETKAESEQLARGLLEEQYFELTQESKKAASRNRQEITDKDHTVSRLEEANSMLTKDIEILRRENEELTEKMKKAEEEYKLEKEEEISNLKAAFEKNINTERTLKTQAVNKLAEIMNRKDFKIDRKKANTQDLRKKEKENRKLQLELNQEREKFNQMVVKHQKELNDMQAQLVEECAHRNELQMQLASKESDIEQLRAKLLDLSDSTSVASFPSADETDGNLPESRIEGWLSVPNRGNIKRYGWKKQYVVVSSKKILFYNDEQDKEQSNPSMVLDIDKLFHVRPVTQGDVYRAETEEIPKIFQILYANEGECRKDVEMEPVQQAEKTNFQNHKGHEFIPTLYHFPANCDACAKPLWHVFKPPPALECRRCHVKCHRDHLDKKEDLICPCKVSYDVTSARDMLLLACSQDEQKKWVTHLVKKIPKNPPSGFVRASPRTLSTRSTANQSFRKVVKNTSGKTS
Chain of human Sirtuin 2 (SIRT2), SIRT2 (gene 22933) (Q8IXJ6 whole entry, looked up): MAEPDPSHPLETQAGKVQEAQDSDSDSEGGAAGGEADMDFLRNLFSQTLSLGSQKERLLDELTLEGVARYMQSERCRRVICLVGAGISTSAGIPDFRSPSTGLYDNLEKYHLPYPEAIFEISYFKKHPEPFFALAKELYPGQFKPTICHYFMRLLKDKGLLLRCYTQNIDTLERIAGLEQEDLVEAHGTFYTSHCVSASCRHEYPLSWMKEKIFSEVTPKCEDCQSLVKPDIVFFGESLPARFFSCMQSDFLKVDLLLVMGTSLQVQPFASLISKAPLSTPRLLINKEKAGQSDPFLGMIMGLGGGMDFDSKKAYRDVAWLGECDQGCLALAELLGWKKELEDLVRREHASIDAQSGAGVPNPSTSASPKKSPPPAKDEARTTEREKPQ
Chain of human Protein Tyrosine Phosphatase Non-receptor Type 6 (PTPN6), PTPN6 (gene 5777) (P29350 whole entry, looked up): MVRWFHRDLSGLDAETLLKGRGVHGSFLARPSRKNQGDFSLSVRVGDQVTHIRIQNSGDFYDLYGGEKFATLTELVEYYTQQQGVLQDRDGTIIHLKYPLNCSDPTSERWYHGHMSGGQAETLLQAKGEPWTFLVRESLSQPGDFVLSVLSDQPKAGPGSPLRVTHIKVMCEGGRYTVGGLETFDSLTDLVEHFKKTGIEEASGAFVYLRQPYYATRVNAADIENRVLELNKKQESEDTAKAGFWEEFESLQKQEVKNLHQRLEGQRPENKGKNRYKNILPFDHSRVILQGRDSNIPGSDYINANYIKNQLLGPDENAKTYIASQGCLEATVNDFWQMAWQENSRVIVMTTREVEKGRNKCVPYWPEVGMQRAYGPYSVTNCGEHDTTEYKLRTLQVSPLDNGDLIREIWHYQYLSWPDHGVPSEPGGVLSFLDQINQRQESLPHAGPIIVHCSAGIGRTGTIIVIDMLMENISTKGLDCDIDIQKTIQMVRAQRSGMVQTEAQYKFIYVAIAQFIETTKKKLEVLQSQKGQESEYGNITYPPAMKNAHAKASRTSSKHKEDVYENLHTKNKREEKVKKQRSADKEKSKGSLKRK
Chain of human Sirtuin 1 (SIRT1), SIRT1 (gene 23411) (Q96EB6 whole entry, looked up): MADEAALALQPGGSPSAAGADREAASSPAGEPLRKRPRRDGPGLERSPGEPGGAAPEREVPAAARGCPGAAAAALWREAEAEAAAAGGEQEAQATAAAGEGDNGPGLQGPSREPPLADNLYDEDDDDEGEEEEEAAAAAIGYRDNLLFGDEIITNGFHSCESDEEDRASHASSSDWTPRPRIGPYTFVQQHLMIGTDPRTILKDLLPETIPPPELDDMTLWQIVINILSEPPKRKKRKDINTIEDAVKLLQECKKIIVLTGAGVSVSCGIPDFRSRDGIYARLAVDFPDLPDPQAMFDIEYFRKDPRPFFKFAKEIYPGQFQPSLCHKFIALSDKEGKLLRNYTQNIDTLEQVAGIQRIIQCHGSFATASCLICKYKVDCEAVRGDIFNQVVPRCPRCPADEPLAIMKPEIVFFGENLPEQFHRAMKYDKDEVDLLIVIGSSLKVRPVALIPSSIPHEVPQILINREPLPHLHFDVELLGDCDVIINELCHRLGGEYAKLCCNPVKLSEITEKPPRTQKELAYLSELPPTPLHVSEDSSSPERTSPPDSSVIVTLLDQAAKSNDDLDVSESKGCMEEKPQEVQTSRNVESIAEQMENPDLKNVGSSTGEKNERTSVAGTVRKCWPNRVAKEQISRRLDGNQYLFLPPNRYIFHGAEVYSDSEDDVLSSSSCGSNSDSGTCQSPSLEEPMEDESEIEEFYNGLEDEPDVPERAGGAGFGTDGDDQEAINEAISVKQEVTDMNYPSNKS
Chain of human Sirtuin 3 (SIRT3), SIRT3 (gene 23410) (Q9NTG7 whole entry, looked up): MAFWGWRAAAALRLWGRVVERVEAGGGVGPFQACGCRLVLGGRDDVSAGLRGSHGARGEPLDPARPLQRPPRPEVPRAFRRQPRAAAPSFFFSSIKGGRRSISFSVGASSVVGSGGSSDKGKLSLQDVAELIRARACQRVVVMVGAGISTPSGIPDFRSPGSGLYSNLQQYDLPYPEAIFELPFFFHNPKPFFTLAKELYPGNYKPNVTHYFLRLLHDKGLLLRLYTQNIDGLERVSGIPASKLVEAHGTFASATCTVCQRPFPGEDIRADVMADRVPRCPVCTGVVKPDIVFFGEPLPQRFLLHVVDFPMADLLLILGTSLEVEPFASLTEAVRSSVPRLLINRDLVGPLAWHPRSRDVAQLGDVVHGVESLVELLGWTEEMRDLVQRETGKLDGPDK

The first experiment deals with human Protein Tyrosine Phosphatase Non-receptor Type 6 (PTPN6), PTPN6 (gene 5777) (UniProt P29350). The experiment can be described thus: NVS_ENZ_hPTPN6: NovaScreen (NVS) Enzymatic Assay for human Protein Tyrosine Phosphatase Non-receptor Type 6 (PTPN6) (AID 2283210). The method, boiled down:
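Cell-free assay with recombinant PTPN6 expressed in SF9 cells, fluorescent substrate, product separated from substrate by electrophoretic mobility shift; read 1.33 hours after dosing. Primary screen in duplicate at 25 uM, actives retested in concentration series; DMSO baseline.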
With `CC(COCC(C)OC(=O)c1ccccc1)OC(=O)c1ccccc1` (centres undefined), the compound was called inactive.

For `CCCCCCC(C=O)=Cc1ccccc1`, the call was inactive.

As for `COc1ccc(C(=O)Nc2nc3ccccc3c(NCc3ccccc3)c2C#N)cc1`, the outcome was inactive.

On to `c1ccc2occc2c1`, for which the call was inactive.

In another experiment the target is human Rho Associated Coiled-coil Containing Protein Kinase 1 (ROCK1), ROCK1 (gene 6093) (UniProt Q13464). Nature of the experiment: NVS_ENZ_hROCK1: NovaScreen (NVS) Enzymatic Assay for human Rho Associated Coiled-coil Containing Protein Kinase 1 (ROCK1) (AID 2283214). As to the method:
NVS_ENZ_hROCK1 is a biochemical, single-readout assay that uses extracted gene-proteins in a cell-free assay. Measurements were taken 1 hour after chemical dosing in a 384-well plate.NVS_ENZ_hROCK1 is one of one assay component(s) measured or calculated from the NVS_ENZ_hROCK1 assay. It is designed to make measurements of enzyme activity, a form of enzyme reporter, as detected with fluorescence intensity signals by Fluorescence and electrophoretic mobility shift technology.Data from the assay component NVS_ENZ_hROCK1 was analyzed into 1 assay endpoint. This assay endpoint, NVS_ENZ_hROCK1, was analyzed in the positive analysis fitting direction relative to DMSO as the negative control and baseline of activity. Using a type of enzyme reporter, loss-of-signal activity can be used to understand changes in the enzymatic activity as they relate to the gene ROCK1. Furthermore, this assay endpoint can be referred to as a primary readout, because this assay has produced multiple assay endpoints where this one serves a enzymatic activity function. To generalize the intended target to other relatable targets, this assay endpoint is annotated to the kinase intended target family, where the subfamily is serine/threonine kinase.
Binding assays used specific radioligands (tritiated, iodinated) with non-radioactive competitive displacement ligands in agonist or antagonist protocols (as indicated) and various reference compounds and inhibitors to titrate specific binding to receptors and transporters. Most enzyme assays (CYPs, kinases, phosphatases, proteases, HDACs) used recombinant protein and specific substrates (fluorescence mostly, some colorimetric and radioactive) and inhibitors, followed by a biochemical separation of substrate and product. All assays for the biochemical HTS were initially run in duplicate at a single concentration (10 uM for CYP450 assays and 25 uM for all others). […] Each assay was run with positive and negative controls, and concurrent controls on every plate. The follow-up (secondary) screen tested active chemical-pairs in concentration series, as well as a few additional assays not tested in the primary screen, some selected negative inactives, and several cases re-run in the concentration series for confirmatory purposes.
For `O=C(Oc1ccccc1)c1cccc(C(=O)Oc2ccccc2)c1`, the result was inactive.

For `N[C@@H](Cc1c[nH]c2ccccc12)C(=O)O`, the compound was classed as inactive.

Regarding `CC(C)c1cccc(C(C)C)c1`, the result was inactive.

Regarding `O=C(N[C@@H](c1ccccc1)[C@@H]1CCCCN1)c1cccc(C(F)(F)F)c1Cl`, the call was inactive.

Consider `CN(C)C(=O)NC1(c2ccccc2)CCN(CCC[C@]2(c3ccc(Cl)c(Cl)c3)CCCN(C(=O)c3ccccc3)C2)CC1`, for which the call was inactive.

The target of a further experiment is human Sirtuin 2 (SIRT2), SIRT2 (gene 22933) (UniProt Q8IXJ6). Nature of the experiment: NVS_ENZ_hSIRT2: NovaScreen (NVS) Enzymatic Assay for human Sirtuin 2 (SIRT2) (AID 2283217). The method, boiled down:
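Cell-free recombinant human SIRT2, fluorescent substrate with product separated by electrophoretic mobility shift, 1 hr. Screened in duplicate at 25 uM; hits rerun singly in concentration-response up to 50 uM, relative to DMSO.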
For the compound `O=C(N[C@@H](c1ccccc1)[C@@H]1CCCCN1)c1cccc(C(F)(F)F)c1Cl`, the result was inactive.

Consider `Cc1occc(=O)c1O`, for which the call was inactive.

Regarding `C=CCc1ccc(OC)c(OC)c1`, the compound was called inactive.

In the case of `CCN(CC)CCOc1ccc(C(=C(Cl)c2ccccc2)c2ccccc2)cc1`, the AC50 was 21 µM (active).

Turning to `CN(C)C(=O)NC1(c2ccccc2)CCN(CCC[C@]2(c3ccc(Cl)c(Cl)c3)CCCN(C(=O)c3ccccc3)C2)CC1`, the half-maximal activity concentration (AC50) was 1.69 µM (active).

A further experiment has as its target human Sirtuin 1 (SIRT1), SIRT1 (gene 23411) (UniProt Q96EB6). The experiment can be described thus: NVS_ENZ_hSIRT1: NovaScreen (NVS) Enzymatic Assay for human Sirtuin 1 (SIRT1) (AID 2283219). The method, boiled down: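 Cell-free recombinant SIRT1 with a fluorescent substrate; substrate and product separated by electrophoretic mobility shift and read by fluorescence intensity, 1 h after dosing. Primary screen at 25 uM in duplicate; hits re-run in concentration-response up to 50 uM, relative to DMSO.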
Consider `O=C(Oc1ccccc1)c1cccc(C(=O)Oc2ccccc2)c1`, for which the call was inactive.

On to `CC1=C(C)S(=O)(=O)CCS1(=O)=O`, for which the outcome was inactive.

Turning to `N[C@@H](Cc1c[nH]c2ccccc12)C(=O)O`, the compound was classed as inactive.

`COC(=O)CCC(=O)OC`: the compound was classed as inactive.

On to `Cc1cc(SC2=C(O)C[C@@](CCc3ccc(N)cc3)(C(C)C)OC2=O)c(C(C)(C)C)cc1CO`, for which the outcome was inactive.

The target of another experiment is human Sirtuin 3 (SIRT3), SIRT3 (gene 23410) (UniProt Q9NTG7). The experiment can be described thus: NVS_ENZ_hSIRT3: NovaScreen (NVS) Enzymatic Assay for human Sirtuin 3 (SIRT3) (AID 2283222). The method, boiled down:
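Cell-free enzyme assay with recombinant protein and fluorescent substrate, product separated by electrophoretic mobility shift; read 1 hour after dosing. Screened in duplicate at 25 uM, then singleton concentration-response up to 50 uM; loss of signal versus DMSO.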
On to `O=C1NC(=O)C(c2ccccc2)(c2ccccc2)N1`, for which the compound was classed as inactive.

In the case of `O=C(N[C@@H](c1ccccc1)[C@@H]1CCCCN1)c1cccc(C(F)(F)F)c1Cl`, the result was inactive.

`COC(=O)CCC(=O)OC`: the compound was called inactive.

In the case of `CC(C)OC(=O)C(C)(C)Oc1ccc(C(=O)c2ccc(Cl)cc2)cc1`, the AC50 was 8.69 µM (active).

On to `CCN(CC)CCOc1ccc(C(=C(Cl)c2ccccc2)c2ccccc2)cc1`, for which the compound was called inactive.

For orientation: AC50 means the midpoint of the concentration-response curve, whichever way the signal moves.
